# In PubChem BioAssay AID2685 (National Center for Advancing Translational Sciences (NCATS), 2010):
# In all, about 320,000 compounds went through this assay and about 2,100 (0.66%) were called active. Roughly 53% stayed inconclusive and do not appear here. The call rests on the fitted dose curve; in most records, active means well fitted inhibition curve with a large enough effect in the signal ratio, with a control signal flat (not every such curve was filed as active); inconclusive means small, poorly fitted or top-dose-only effect, or effect the other way, or a change in a side signal; inactive means flat fitted curve, though single readings scatter; the % refers to the signal ratio. Only a selection was taken, and actives are over-represented in it overall.
# Assay: qHTS Assay for Lipid Storage Modulators in Drosophila S3 Cells;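 on cell number change: cells counted by Cell Tracker Red CMTPX staining in the red channel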; on lipid storage change, negative = inhibition: on the % scale 0 is the no-effect control and ±100 the full control effect
# Settings: BODIPY lipid droplet fluorescence, 18-24 h, cells fed with added oleic acid; cell number change: measured here: cell count max response; series mostly up to 46.1 µM; lipid storage change, negative = inhibition: at the top concentration
# In short: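 Drosophila S3 cells loaded with oleic acid (400 uM, as added) and compounds at several concentrations; lipid droplets imaged by 488-nm laser-scanning cytometry, 500–530 nm intensity and object ratio to cell channel. Percent activity normalized to 20 uM Triacsin C.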
# Potency means the concentration at half of the fitted maximal effect.
SMILES,"lipid storage change, negative = inhibition",cell number change [%],Potency,outcome
CCN1CCc2nc(NC(=O)c3ccc4c(c3)OCCO4)sc2C1,-12.2% (inactive),-22.4,,
Cc1ccc(CN2CCN(/N=C/c3sccc3C)CC2)c(C)c1,20.6% (inactive),-17.1,,
COc1cccc(NC(=O)CCNC(=O)c2ccccc2Cl)c1,-15.6% (inactive),-13.1,,
COc1ccc(/C=N/NC2=NCCCCC2)cc1,,,,inactive
Cc1cccc(-c2nc(CN3CCCC(C(=O)NC4CCCCCC4)C3)c(C)o2)c1 (stereo unspecified),-4.34% (inactive),2.33,,
Cc1c(C#N)sc(C(N)=O)c1C,-3.02% (inactive),10.5,,
CC(=O)Nc1ccc(S(=O)(=O)Nc2ncccn2)cc1,5.04% (inactive),3.3,,
Cc1cccc(NS(=O)(=O)c2cn(C)c(=O)n(C)c2=O)c1C,-26.7% (inactive),14.4,,
CCCc1ccc2oc(C(=O)N3CCN(CC(=O)NC(C)C)CC3)c(C)c2c1,,-11.6,4.11 µM (active),
Cc1cc(Nc2ccc(Cl)cc2)nc(-c2ccccc2O)n1,-7.33% (inactive),25.5,,
Cc1cccc(N2CCN(C(=O)C(Cc3ccccc3)NC(N)=O)CC2)c1C (stereo unspecified),5.13% (inactive),-3.7,,
CNC(=S)N/N=C/c1cn(Cc2ccc(F)cc2)c2ccccc12,22.5% (inactive),-3.02,,
COc1cc(CO)cc(Br)c1OCC(=O)O,,9.61,2.06 µM (active),
COc1ccc(Br)cc1/C=N/n1c(C)nc2ccccc2c1=O,,-4.17,3.66 µM (active),
Cc1ccc(COc2cccc(/C=N/NC(=O)c3nnn(-c4nonc4N)c3C)c2)cc1,,50,20.6 µM (active),
O=C(CSc1ncn[nH]1)c1ccc(OC(F)F)cc1,14.1% (inactive),6.27,,
CCOCCCNC(=O)C(Cc1ccccc1)NC(=O)c1ccco1 (stereo unspecified),,-1.42,13 µM (active),
CCCNC(=O)c1ccc(N2CCC3(CC2)CC(c2cccc(Br)c2)=NO3)c(NC(=O)c2cccc(C)c2)c1,-10.4% (inactive),-6.01,,
COC(=O)[C@H](CCSC)NC(=O)Nc1ccc(C(C)=O)cc1,,0.814,,inactive
O=C(O)COCc1nc2ccccc2[nH]1,-0.005% (inactive),0.419,,
O=C(O)CCc1nc(-c2cccs2)no1,1.61% (inactive),-23,,
Cc1ccc2nc(SCC(=O)N(C)C3CCS(=O)(=O)C3)[nH]c2c1 (stereo unspecified),,7.53,1.16 µM (active),
COC(=O)Cn1c(=O)cnc2ccccc21,,11.6,16.4 µM (active),

SMILES,"lipid storage change, negative = inhibition",cell number change [%],Potency,outcome
CC(C)N1C(=O)S/C(=C/c2cccnc2)C1=O,-20.1% (inactive),16.4,,
O=C(Nc1ccccc1)NC1CCN(Cc2c(F)cccc2Cl)CC1,2.76% (inactive),4.31,,
O=C(Cc1ccccc1Cl)NCCCn1ccnc1,,-1.19,,inactive
O=C1/C(=C\c2cccnc2)CN(Cc2ccccc2)C/C1=C\c1cccnc1,,-26.3,2.31 µM (active),
CCCCSc1nc2sc3c(c2c(=O)n1-c1ccc(C)cc1)CCN(C)C3,-30% (inactive),14.8,,
Cc1cccc(OCC(=O)O/N=C(\N)c2ccccn2)c1C,-9.68% (inactive),-6.52,,
CN(Cc1cnn(C)c1)C(=O)c1cc(COc2c(F)cccc2F)on1,13.2% (inactive),16.3,,
COc1ccc2c(c1)C(=O)CC(c1ccc3c(c1)OCCO3)O2 (stereo unspecified),8.02% (inactive),2.81,,
COc1ccc(S(=O)(=O)NCC2CCCN(C(=O)C=C(C)C)C2)cc1 (stereo unspecified),0.395% (inactive),-5.61,,
O=C(NC(=S)Nc1ccc(S(=O)(=O)Nc2nccs2)cc1)c1ccccc1F,0.875% (inactive),13,,
COCCNC(=O)C1(C)C=CC2(CCCCC2)N1C(=O)c1ccccc1 (stereo unspecified),-1.28% (inactive),-12.7,,
CC(=O)c1ccc(OCC(=O)Nc2ccccc2N2CCCC2)cc1,-11.1% (inactive),-18,,
C/C(=N\NC(=O)c1c([N+](=O)[O-])c(C)nn1C)c1ccc(NC(=O)C2CCCC2)cc1,-5.01% (inactive),5.28,,
CCc1nc(NC(=O)c2sc(C)nc2C)sc1C(=O)OC,,-8.97,,inactive
O=C(c1ccccn1)N(CC1CCCO1)C1(C(=O)NC2CCCCC2)CCCCC1 (stereo unspecified),8.55% (inactive),-0.121,,
COc1ccccc1N=Nc1c(C)[nH]n(-c2ccccc2)c1=O,,0.338,14.6 µM (active),
O=C(Nc1ccc(N2CCOCC2)cc1)c1cccnc1,6.23% (inactive),3.28,,
CCOc1ccc(Nc2cc3n(c(=O)n2)CCc2cc(OC)c(OC)cc2-3)cc1,-11.1% (inactive),-17.4,,
CN(C)N1C(=O)CC(C)(c2ccc([N+](=O)[O-])cc2)C1=O (stereo unspecified),-2.1% (inactive),-4.15,,
NS(=O)(=O)c1ccc(NC(=O)CSC2=NC(=O)C(c3ccccc3)C(=O)N2)cc1 (stereo unspecified),,-0.978,,inactive
O=C(NCCNC(=O)c1ccccc1O)c1ccccc1O,,-28.8,9.2 µM (active),
COc1ccc(CCN(Cc2ccc(C(C)C)cc2)S(=O)(=O)c2ccc(S(=O)(=O)N(C)C)cc2)cc1OC,0.0067% (inactive),-3.06,,
CC(=O)NCCNC(=O)c1ccc(-n2c(C)ccc2C)cc1,6.73% (inactive),-0.679,,
